Screening results (PubChem)
PLAP act: activates human placental alkaline phosphatase. P05187. purified PLAP enzyme, luminescent substrate read-out; active compounds read high. activation fold at 20 µM. 96,000 tested, 1.2% active. AID 696; in the data active = activation fold above about 2
Cav32 inh: human Cav3.2 channel inhibition, primary screen; O95180; Cav3.2-expressing cells, Fluo-4 calcium fluorescence FDSS; active compounds read low; B-score at 10 µM; 100,000 tested, 4% active; AID 449739;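 active = single-dose well whose peak fluorescence ratio is a statistical outlier from its plate by either plate-standardised score or position-corrected B-score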
Her2 expr inh: inhibitors of human Her2 kinase expression | 65,000 tested, 0.69% active | SKBR-3 HER2 protein level, AlphaScreen, 18-24 h; active compounds read low | P04626 | HER2 level % of control, % at 10 µM;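 active = HER2 level under 5% of the carrier-only control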;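 also: 100% = DMSO carrier and 0% = 500 nM PU-H71 HSP90 inhibitor; lower value means stronger loss of Her2 protein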
M1 antagonist: M1 muscarinic receptor (rat) antagonism. P08482. CHO-M1 cells, Fluo-4 calcium, ACh EC80 antagonist mode; active compounds read low. B-score at 10 µM. 64,000 tested, 3.4% active. AID 628;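 active = calcium fluorescence response, raw or row-and-column corrected B-score, differing from the plate sample mean either way at a set confidence level, mostly lower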
Target sequence (P08482 whole entry, looked up): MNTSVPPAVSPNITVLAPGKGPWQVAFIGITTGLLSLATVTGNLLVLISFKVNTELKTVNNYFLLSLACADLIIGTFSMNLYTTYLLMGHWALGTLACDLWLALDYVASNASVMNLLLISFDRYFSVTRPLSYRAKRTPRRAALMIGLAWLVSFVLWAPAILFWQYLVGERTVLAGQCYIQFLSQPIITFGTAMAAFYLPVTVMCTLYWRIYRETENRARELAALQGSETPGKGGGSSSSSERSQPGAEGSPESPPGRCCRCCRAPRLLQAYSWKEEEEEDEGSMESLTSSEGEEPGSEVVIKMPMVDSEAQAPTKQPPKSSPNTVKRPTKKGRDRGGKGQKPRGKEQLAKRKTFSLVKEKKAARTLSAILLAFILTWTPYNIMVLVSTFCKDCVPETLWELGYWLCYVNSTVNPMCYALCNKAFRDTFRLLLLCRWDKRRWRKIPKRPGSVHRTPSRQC
M1 agonist: activates the M1 muscarinic receptor; CHO-M1 cells, Fluo-4 calcium fluorescence, agonist mode; active compounds read high; 64,000 tested, 3% active; B-score at 10 µM;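 active = fluorescence rise, raw or as B-score row- and column-corrected plate score, outside the 99.7% band of its plate's samples, either direction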
* = called active by the depositor; / = no result given. An excerpt weighted towards active compounds, which were near 7.9% of everything screened.

SMILES | PLAP act | Cav32 inh | Her2 expr inh | M1 antagonist | M1 agonist
CCOc1ccccc1Cn1c(=O)oc2ccc(C)cc21 | / | -4.7* | 84 | -0.047 | 0.0035
O=C(Nc1ccc2c(c1)CCC2)C1CCCN(c2ncccn2)C1 (centres undefined) | 1.1 | -1.7 | 73 | 0.21 | 1.2
C#CCNC(=O)C1=C[C@@H](c2ccc(C(F)(F)F)cc2)[C@H](CCCO)[C@@H](OCC)O1 | / | -0.34 | / | / | /
COc1ccc(NC(=O)COC(=O)CCCc2c[nH]c3ccccc23)cc1OC | 0.9 | 0.44 | / | / | /
CCn1c(COc2cccc(C)c2)nc2ccccc21 | / | -4* | / | / | /
CSCC[C@H](NC(=O)OC(C)(C)C)C(=O)N/N=C/c1c(C)[nH]c(=O)[nH]c1=O | 2.2* | / | / | / | /
COc1ccc(-c2c3c(nc4sc5c(Cl)nc(C)nc5c24)CCC3)cc1 | 0.9 | 3.7* | / | / | /
Cc1ccc(C(=O)Nc2nc(=O)n(C(=O)c3ccccc3Cl)s2)cc1 | 1.7 | -6.1* | / | / | /
CC1=CC(c2ccc(Cl)cc2)n2nc(NC(=O)c3ccccc3)nc2N1 (centres undefined) | 2.3* | -1.8 | / | / | /
CCOC(=O)c1ccc(N2C(=O)c3n[nH]c(C)c3C2c2ccc(OC)c(OC)c2)cc1 (centres undefined) | / | -0.55 | 71 | -0.25 | -0.064
CCCCC(=O)Nc1sc2c(c1C(=O)OCC)CCC(C=O)=C2Cl | 1 | -0.021 | / | / | /
Cn1c(-c2c(N)n(CCc3ccccc3)c3nc4ccccc4nc23)nc2ccccc21 | 2.1* | -3.6 | / | / | /
O=C(Oc1ccc(Cl)c2cccnc12)N1CCOCC1 | 0.9 | 0.34 | 1.0* | 0.59 | 0.39
CCN(CC)C(=S)Sc1c(-c2ccccc2)c2cc(Cl)ccc2[nH]c1=O | 1.6 | -1.2 | / | / | /
COc1ccc(CCNC(=O)CCSc2nc(-c3ccco3)cc(C(F)(F)F)n2)cc1 | 1.1 | -1.1 | 94 | 0.31 | -0.76
Cn1nnc(NC(=O)c2ccccc2)n1 | / | 0.42 | / | / | /
Cc1nonc1NC(=O)CSc1nnc(-c2ccoc2C)n1-c1cccc(Cl)c1 | / | -4.4* | / | / | /
O=C(O)C1CC(=O)N(c2ccc3c(c2)OCCO3)C1 (centres undefined) | 1.1 | 0.031 | / | / | /
O=C(Cn1nnc(-c2ccc(Cl)cc2)n1)NC1CCN(Cc2ccccc2)CC1 | 1.5 | -5.9* | 82 | -1.9 | -0.28
CC(C)OP(=O)(OC(C)C)C(NC(=O)c1cccc([N+](=O)[O-])c1)C(N)=O (centres undefined) | 0.8 | 0.0035 | / | / | /
CCCCNC(=O)c1sc(=S)n2c1[nH]c(=O)c1ccccc12 | 1.1 | -3.1 | 86 | -1.1 | -0.72
O=C(CSc1nc2ccccc2[nH]1)NCCN1CCCCC1 | 1.1 | -0.83 | 82 | 0.2 | -0.58
C=C1CCN(C(C(=O)OC)C(C)C)S(=O)(=O)c2ccccc21 (centres undefined) | / | 0.23 | / | / | /
Cc1cc(=O)n(-c2ccc3ccccc3n2)[nH]1 | 2.3* | 0.17 | 76 | 0.12 | -0.65
O=C1CSC(c2ccccc2)N1c1nnc(C23CC4CC(CC(C4)C2)C3)s1 (centres undefined) | 1.1 | -0.46 | / | / | /
SMILES | PLAP act | Cav32 inh | Her2 expr inh | M1 antagonist | M1 agonist
CC1=CCC(C(=O)N/N=C/c2cccs2)C(c2ccc(F)cc2)C1 (centres undefined) | 1 | -5.3* | / | / | /
CC(C)(C)c1csc(NC(=O)Cn2c(=O)oc3ccccc32)n1 | 0.9 | -10* | 76 | -1.4 | -1.2
C=CCCCN(Cc1ccccc1)S(=O)(=O)c1ccccc1Br | / | -3.7* | / | / | /
CCCCOc1ccc(S(=O)(=O)NC(=O)NCc2ccc(OCCC)cc2)cc1 | / | -3.5* | / | / | /
Cc1cccc(CSCCNC(=O)CSCc2ccc([N+](=O)[O-])cc2)c1 | 0.9 | -3.2* | / | / | /
Cc1nn(C)c(C)c1S(=O)(=O)N(CC(=O)N1CCc2ccccc21)c1ccc(C(C)C)cc1 | 0.8 | 0.42 | / | / | /
O=c1c2cc(N3CCOCC3)ccc2[nH]c(=S)n1CCCN1CCCC1 | 1.4 | / | 90 | -0.37 | 0.52
Cn1c(Cl)cnc1C1CC(=O)c2cc(Cl)ccc2O1 (centres undefined) | 1 | 0.049 | -15* | 0.22 | -0.0087
CCn1c(SCCOc2ccc(Cl)cc2)nnc1-c1cccs1 | 1.5 | -5.2* | 95 | -2 | 0.24
CCOc1ccccc1N1CCN(C(=O)Nc2cccc(Cl)c2)CC1 | 1 | -6.1* | 95 | -1.3 | 2.2
CC1(C)NC(=O)N(CCOCCOc2c(Cl)cc(Cl)cc2Cl)C1=O | 1 | 0.1 | / | / | /
Cc1cc(C)c(S(=O)(=O)N2CCC(C(=O)NCc3ccc(Cl)cc3Cl)CC2)c(C)c1 | 2.4* | -4.7* | / | / | /
O=C(CNC(=O)c1ccc(Cl)cc1)NCCCn1ccnc1 | 1.1 | / | 105 | -0.0051 | -0.58
CCn1c(SCc2nc3cc(OC)c(OC)cc3c(=O)[nH]2)nnc1-c1ccncc1 | 1.1 | 0.47 | 98 | 1.1 | -0.12
COc1ccc(-c2cnc(SCC(=O)Nc3cc(C)on3)n2Cc2ccco2)cc1 | 0.9 | -4.5* | 66 | -0.35 | 0.42
COc1ccc(C2c3c(-c4ccccc4O)n[nH]c3C(=O)N2CCc2ccc(OC)c(OC)c2)cc1 (centres undefined) | 2.8* | 0.67 | 31 | 0.71 | 0.16
CN(Cc1ccccc1)c1nc2c(c(=O)[nH]c(=O)n2C)n1Cc1ccccc1 | 1.1 | -0.4 | 135 | -0.018 | -0.0032
COc1c(N2CCN(C(=S)Nc3ccc(F)cc3)C(C)C2)c(F)cc2c(=O)c(C(=O)O)cn(C3CC3)c12 (centres undefined) | 1 | 3.6* | / | / | /
N#Cc1c(N2CCN(C(=O)c3ccccc3)CC2)nc(-c2ccccc2)c2c1CCCC2 | 1.8 | -4.9* | / | / | /
COc1ccc(/C(C)=N/NC(=O)c2nc(C)cc(C)n2)cc1 | 2* | 0.84 | / | / | /
CN1CCN(S(=O)(=O)c2ccc(NC(=O)c3ccc(F)cc3)cc2)CC1 | 1 | 0.63 | 114 | 3.5* | 0.2
N#Cc1c(-c2ccc(Cl)cc2)ccn2nc(C3CCCCC3)nc12 | 0.9 | -0.67 | / | / | /
C/C(=N\NC(=O)c1cccc(Cl)c1)c1cccc(NC(=O)c2ccco2)c1 | 1.5 | -5.5* | / | / | /
CC(C)C(=O)NCCc1nc2ccccc2n1C | 1.1 | -0.71 | 117 | 0.46 | 0.63
COC(=O)C1=C(C(=O)OC)[C@@H]2N(Cc3ccccc3)c3ccccc3[C@@]23C[C@@H](C(=O)OC)N(C(=O)NC(C)(C)C)C3=N1 | / | -2.4 | / | / | /
CC1CC(C)(C)N2C(=O)C3(Nc4ccccc4S3)c3cccc1c32 (centres undefined) | 1.1 | -4.7* | / | / | /
COc1cccc(C(=O)NCc2ccc(-c3nc4ccccc4s3)cc2)c1 | 1.3 | -0.71 | / | / | /
Cc1nc2ncnn2c(C)c1Cc1ccc(Cl)cc1F | / | / | 82 | 0.38 | 0.84
CCCOc1ccccc1C1C(C(=O)OC)=CN(C(C)C)C=C1C(=O)OC | 2* | / | 110 | -0.0095 | -0.025
CN(CCNC(=O)CCNC(=O)Cn1ccc2ccccc2c1=O)Cc1ccccc1 | 1.3 | 1.5 | 107 | 1 | -0.0035
